Source: PubChem BioAssay (NCI)
Compounds without any hit were thinned out: in the full panel of roughly 79,000, 15% have a hit. Values without a mark were called inactive. Activity calls are given as the source filed them. Rule as the data show it: active = growth inhibition above about 70%; inactive = the rest.

How the values were obtained:
[1] = NCI Yeast Anticancer Drug Screen. Data for the rad50 strain (AID 155);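 also: 0% = growth of vehicle-only cultures of the same strain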; details: S. cerevisiae rad50 strain growth inhibition, hits give high values
In short: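 Genetically altered yeast (DNA repair pathway); compound treatment; growth inhibition vs vehicle ctrl.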

[2] = NCI Yeast Anticancer Drug Screen. Data for the mec2-1 strain (AID 157); details: S. cerevisiae mec2-1 strain, hits give high values
In short: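 Yeast mec2-1 mutant treated with compound. Readout: growth inhibition vs vehicle controls.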

[3] = NCI Yeast Anticancer Drug Screen. Data for the sgs1 mgt1 strain (AID 161);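 also: 0% = growth of cultures given vehicle only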; details: S. cerevisiae sgs1 mgt1 strain, hits give high values
In short: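 Genetically altered yeast, compound exposure, growth inhibition relative to vehicle.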

[4] = NCI Yeast Anticancer Drug Screen. Data for the cln2 rad14 strain (AID 165);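 also: 0% = growth equal to vehicle treated cultures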; details: S. cerevisiae cln2 rad14 strain, hits give high values
In short: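 cln2 rad14 yeast strain; compound exposure; growth inhibition read vs vehicle controls.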

[5] = NCI Yeast Anticancer Drug Screen. Data for the bub3 strain (AID 167); details: S. cerevisiae bub3 mutant strain, hits give high values
In short: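 Yeast carrying a defined mutation is treated with each compound, and growth is compared with that of vehicle-exposed cells to give inhibition.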

[6] = NCI Yeast Anticancer Drug Screen. Data for the mlh1 rad18 strain (AID 175); details: S. cerevisiae mlh1 rad18 strain growth inhibition, hits give high values
In short: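 Yeast w/ defined DNA-repair lesions; compound exposure; growth vs vehicle controls → % inhibition.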

[7] = at 5.0 µM (retest, dose inferred, filed as 0.5)
[8] = at 50.0 µM (retest, dose inferred, filed as 5.0)

SMILES | growth inhibition [1, 7] | growth inhibition [1, 8] | growth inhibition ([1]; at 50.0 µM) | growth inhibition [2, 7] | growth inhibition [2, 8] | growth inhibition ([2]; at 50.0 µM) | growth inhibition [3, 7] | growth inhibition [3, 8] | growth inhibition ([3]; at 50.0 µM) | growth inhibition [4, 7] | growth inhibition [4, 8] | growth inhibition ([4]; at 50.0 µM) | growth inhibition [5, 7] | growth inhibition [5, 8] | growth inhibition ([5]; at 50.0 µM) | growth inhibition [6, 7] | growth inhibition [6, 8] | growth inhibition ([6]; at 50.0 µM)
CC(=O)N(C1=C(Cl)C(=O)c2ccccc2C1=O)c1ccc(Cl)cc1 | 98% (active) | 99% (active) | 97.8% (active) | 99% (active) | 99% (active) | 95.3% (active) | 100% (active) | 99% (active) | 99.2% (active) | 95% (active) | 99% (active) | 78% (active) | 97% (active) | 99% (active) | 79.8% (active) | 99% (active) | 99% (active) | 96.7% (active)
CC(C)CCCC(C)[C@H]1CCC(C2C[C@@H](O)[C@@H]3CC(O)[C@@H](O)C[C@]3(CO)C2=O)[C@]1(C)CCO (stereo not given in full) | -14% | 99% (active) | 92.5% (active) | -13% | 99% (active) | 92.5% (active) | -6% | 99% (active) | 91.7% (active) | 13% | 98% (active) | 90.2% (active) | 4% | 98% (active) | 91.6% (active) | -10% | 98% (active) | 92% (active)
Cc1c2cc(Cl)ccc2cc2c1ccc1ccccc12 | 12% | 5% | 96.7% (active) | -7% | 6% | 98.8% (active) | 2% | 14% | 99.2% (active) | -3% | 8% | 70.8% (active) | -6% | -4% | 96.5% (active) | -4% | 16% | 98.5% (active)
Cc1[nH]c2ccccc2c1C(c1ccccc1)c1c(C)[nH]c2ccccc12 | 2% | 92% (active) | 71.6% (active) | 1% | 98% (active) | 83% (active) | 10% | 97% (active) | 87.2% (active) | 0% | 97% (active) | 81% (active) | -1% | 97% (active) | 83.5% (active) | 20% | 97% (active) | 94.7% (active)
CCCC(=O)NC1=C(Cl)C(=O)c2ccccc2C1=O | 100% (active) | 99% (active) | 91.8% (active) | 100% (active) | 100% (active) | 92.5% (active) | 100% (active) | 100% (active) | 92.5% (active) | 90% (active) | 99% (active) | 91.5% (active) | 100% (active) | 99% (active) | 89.7% (active) | 101% (active) | 99% (active) | 87.5% (active)
CCCN1C(=O)c2ccccc2C1=O | 9% | 2% | 20.4% | 1% | -3% | -6.65% | -3% | 4% | 14.1% | 10% | 2% | 36.6% | 10% | 17% | -0.55% | 4% | 0% | 9.5%
O=[N+]([O-])c1ccc(N/N=C/COCCO)c([N+](=O)[O-])c1 | 2% | 20% | 37.4% | 9% | 11% | 11.8% | 0% | 62% | 23.1% | 4% | 2% | -24.2% | -1% | 14% | 73.6% (active) | 1% | 8% | 62%
O=C1C=CC(=O)N1C1c2ccccc2-c2ccccc21 | 99% (active) | 99% (active) | 99.5% (active) | 100% (active) | 100% (active) | 99.1% (active) | 99% (active) | 100% (active) | 99.5% (active) | 77% (active) | 99% (active) | 98% (active) | 100% (active) | 100% (active) | 99.5% (active) | 99% (active) | 99% (active) | 97.1% (active)
NC(CCC(=O)NC(CS(=O)(=O)O)C(=O)O)C(=O)O (stereo not given) | 1% | 6% | 13.2% | 3% | 2% | 12.8% | 3% | 5% | 79.7% (active) | 3% | 4% | 93.5% (active) | -3% | -6% | 13.4% | -3% | -2% | 85.9% (active)
NC(=O)c1nnn(Cc2cc(Cl)c(C(=O)c3ccc(Cl)cc3)c(Cl)c2)c1N | 2% | 98% (active) | 57.2% | 3% | 99% (active) | 98.9% (active) | 2% | 99% (active) | 50.3% | 1% | 98% (active) | 98.6% (active) | 5% | 99% (active) | 98.8% (active) | 13% | 94% (active) | 98.8% (active)
